Only some compounds are listed: those with a hit (about 0.97% of all), similar ones and a draw of the others.
Hsp70 act = Hsp70 transcriptional activators, primary screen, cell-based, HeLa, Hsp70 promoter luciferase, luminescence, 10 µM; HeLa Hsp70 promoter luciferase reporter; scaled: vehicle 0, proteasome-inhibitor control 100%; activation, % at 10 µM; hit rate 0.04% among 200,000;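 active means activation above the mean across all tested compounds plus 3 SD, cutoff set per campaign, cut at about 5.5% in these data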
S1P3 antag = S1P3 receptor antagonists, primary screen, cell-based; CHO S1P3 NFAT-BLA reporter, FRET fluorescence, antagonist mode; inhibition, % at 4.98 µM; hit rate 0.27% among 170,000; AID 485, 2006;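 active means inhibition above the plate cutoff, the mean inhibition of test wells on that plate plus 3 SD, cut at about 28% in these data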;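 further: cells challenged with S1P at its EC80 of 0.8 µM; blue over green emission ratio from cleaved BLA substrate after 4 h stimulation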
S1P4 ag = S1P4 receptor agonists, primary screen, cell-based; hit rate 0.35% among 220,000; Sphingosine 1-phosphate receptor 4 (Homo sapiens), O95977; activation, % at 4.98 µM; S1P4-expressing cell line, agonist reporter assay; in the data active means activation above about 11%
S1P4 antagonist = S1P4 receptor antagonists, primary screen, cell-based | Sphingosine 1-phosphate receptor 4 (Homo sapiens), O95977 | S1P4-expressing cells, antagonist mode, reporter read-out | inhibition, % at 4.98 µM | hit rate 0.26% among 220,000; in the data active means inhibition above about 29%
AI-2 QS mod = Vibrio harveyi AI-2 quorum sensing modulators, primary screen, JMH597 strain, luminescence/OD600 ratio; Vibrio harveyi JMH597 AI-2 luminescence/OD600 ratio, 9 h; hits give low values; strain lacks LuxN and CqsS sensors; 0 = neutral-control median; activity change, % at 7.5 µM; hit rate 0.4% among 300,000; AID 2094, 2009; in the data active means activity change below about -75%, passing the limit was not always enough;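 further: luminescence divided by OD600 gain over 9 h not by final OD600 alone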
S1P4 antag conf = S1P4 receptor antagonists, human, confirmation, cell-based; hit rate 71% among 520; shares compounds with S1P4 antagonist; inhibition, % at 4.98 µM; AID 1524, 2009; S1P4-expressing cell line, antagonist mode, reporter read-out; in the data active means inhibition above about 30%
S1P1 antag = S1P1 receptor antagonists, human, counter-screen for S1P4 antagonist project, cell-based; shares compounds with S1P4 antagonist; cell-based S1P1 antagonist counterscreen, inhibition; inhibition, % at 4.98 µM; hit rate 37% among 520; AID 1564, 2009; in the data active means inhibition above about 40%;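 further: receptor stimulated with S1P near its EC80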
Target sequence (P21453 whole entry, looked up): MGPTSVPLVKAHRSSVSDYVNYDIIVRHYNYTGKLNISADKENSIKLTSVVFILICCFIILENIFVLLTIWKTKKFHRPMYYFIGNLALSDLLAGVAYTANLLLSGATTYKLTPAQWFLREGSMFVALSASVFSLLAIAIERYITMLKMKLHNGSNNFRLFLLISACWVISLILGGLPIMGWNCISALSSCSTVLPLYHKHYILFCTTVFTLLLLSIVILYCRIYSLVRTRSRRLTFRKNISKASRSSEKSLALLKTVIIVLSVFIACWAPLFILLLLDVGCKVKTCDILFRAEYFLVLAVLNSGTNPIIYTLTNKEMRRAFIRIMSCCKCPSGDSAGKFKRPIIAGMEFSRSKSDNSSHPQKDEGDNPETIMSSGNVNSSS
Hits are given with their value; 0 = inactive; - = not tested or not shown.

SMILES	Hsp70 act	S1P3 antag	S1P4 ag	S1P4 antagonist	AI-2 QS mod	S1P4 antag conf	S1P1 antag
Cc1ccc(Cn2ccc(NC(=O)c3nn(C)cc3Cl)n2)cc1	0	-	0	0	0	-	-
O=C(NCCc1ccc(Cl)cc1)C(=O)c1c[nH]c2ccccc12	-	-	-	-	0	-	-
COc1cc(CNCCO)cc(Cl)c1OCc1ccc(Cl)cc1Cl	0	0	0	31	0	51	64
Cc1nnc2c(NC3CCCCC3)nc3ccccc3n12	-	-	-	-	0	-	-
O=C(/C=C/c1ccc([N+](=O)[O-])cc1)c1cccnc1	0	0	0	34	0	79	52
CN(C)CCNc1oc(-c2ccccc2F)nc1C#N	0	0	0	0	0	-	-
Cc1onc(-c2c(F)cccc2Cl)c1C(=O)NC(C)c1ccccc1 (stereo not drawn)	-	-	-	-	0	-	-
Fc1c(F)c(F)c(/C=N/NC(=S)Nc2cccnc2)c(F)c1F	0	0	0	40	0	66	0
CC1CCCCC1NC(=O)CN1C(=O)c2cccc(N)c2C1=O (stereo not drawn)	0	0	0	32	0	30	0
COc1ccc2c(c1)c(/C=N/Nc1nc3ccccc3[nH]1)c(C)n2C	-	0	0	32	0	0	0
COc1ccc(C(=O)Nc2cccc(-c3nc4ncccc4o3)c2C)cc1	0	-	0	33	0	0	0
CCCCNC(=O)CN1C(=O)c2cccc(N)c2C1=O	0	0	0	39	0	0	0
N#CC(C#N)=C(N)CSc1cccc[n+]1[O-]	0	0	0	0	0	-	-
Clc1ccc(N2CCN(c3ncnc4c3oc3ccccc34)CC2)cc1	-	0	-	-	0	-	-
CCCN1C(=O)S/C(=C/c2ccc(N3CCOCC3)o2)C1=O	-	0	0	33	0	0	0
C=C[C@H]1CN2CC[C@H]1C[C@H]2[C@H](O)c1ccnc2ccc(OC)cc12	-	-	-	-	0	-	-
Cc1ccnc(N2C(=O)c3cccc4c([N+](=O)[O-])ccc(c34)C2=O)c1	0	-	0	105	0	115	133
CCCN1C(=O)S/C(=C\c2ccc(N3CCOCC3)o2)C1=O	0	0	0	0	0	-	-
O=C1OC(CO)CN1Cc1ccccc1 (stereo not drawn)	-	-	-	-	0	-	-
CCOc1ccc(NC(=O)Nc2cc(OCC(F)(F)F)cc(OCC(F)(F)F)c2)cc1	0	0	0	90	0	113	0
C/C(CC(C)(C)C1CCCCC1)=N\NC(N)=S	0	-	0	48	0	67	0
O=C(NC(Cc1ccccc1)C(=O)Oc1ccc2c(C(F)(F)F)cc(=O)oc2c1)OCc1ccccc1 (stereo not drawn)	0	0	0	30	0	47	0
CCC(C)NC(=O)C1CC(=O)N(CCc2ccc(F)cc2)C1 (stereo not drawn)	-	-	-	-	0	-	-
COc1cc(-c2nc3n(n2)C(c2ccncc2)C(C(N)=O)=C(C)N3)cc(OC)c1OC (stereo not drawn)	0	0	0	66	0	0	0
Cc1cccc(NC(=O)CCNC(=O)c2ccc(Br)cc2)c1C	-	-	-	-	0	-	-
SMILES	Hsp70 act	S1P3 antag	S1P4 ag	S1P4 antagonist	AI-2 QS mod	S1P4 antag conf	S1P1 antag
O=C(N/N=C/c1ccco1)C1CC1	0	0	0	0	0	-	-
COc1ccc(/C=C/C(=O)c2c(O)c(OC)c3occc3c2OC)cc1	0	0	0	34	0	52	0
CCc1ccccc1NC(=O)C/C(C)=N/NC(=O)COc1ccccc1C	-	-	-	-	0	-	-
CS(=O)(=O)c1nc(-c2cccs2)cc(C(F)(F)F)n1	0	-	0	39	-89	119	41
O=[N+]([O-])c1ccc(-n2nnnc2-c2ccccc2)c([N+](=O)[O-])c1	0	0	0	35	0	53	0
CC(NC(=O)c1cccc(F)c1)C1CC2CCC1C2 (stereo not drawn)	-	-	-	-	0	-	-
O=C(/C=C/c1ccccc1O)c1ccc(Cl)cc1	0	0	0	46	0	59	0
Cc1nc2ccccn2c1C(=O)NN	0	0	0	0	0	-	-
